Reference: PubChem BioAssay (Tox21)
Results filed as inconclusive are left out. A call without a number means that no potency is given here. Some structures have more than one record in an assay (separate samples or runs), and their calls can disagree. Activity calls are given as the source filed them. Calls follow the shape of the dose curve; as a rule, active = well fitted cell-killing curve with a large enough effect in the repeat runs; inconclusive = weak or mixed curves, or effect the other way; inactive = flat fitted curve, though single readings scatter.
Potency is read from the fitted curve at half-maximal effect.

Assay: qHTS assay to identify small molecule agonists of the sonic hedgehog signaling (Shh) pathway - cell viability counter screen (AID 1259366); also: nearly all actives have a fitted effect of over 50% in size
Conditions: NIH/3T3 Gli1-Luc viability, CellTiter-Fluor, 24 h; series mostly up to 92.4 µM; viability change, negative = cytotoxic: at the top concentration
Excerpt: National Center for Advancing Translational Sciences [NCATS]
NIH Chemical Genomics Center [NCGC]
U.S. Environmental Protection Agency [EPA]
National Institutes of Environmental Health Sciences [NIEHS]
National Toxicology Program [NTP]
U.S. Food and Drug Administration [FDA]
The sonic hedgehog (Shh) pathway is essential for normal embryonic development. Dysregulation of the Shh pathway can cause severe developmental defects in organs. Therefore chemicals that interfere with the pathway are potential developmental toxicants. A cell line designated 3T3Gli1-Luc (DMB/OARSA/CFSAN/FDA, Laurel, MD), a NIH/3T3 derived clone containing stably integrated Gli1-Luc reporter is used to detect chemical interference of the Shh pathway, by changes in the expression of the firefly Luc gene under the control of the Gli1 transcriptional response element. This cell line was used to screen Tox21 libraries for identifying and prioritizing the potential developmental toxicants that interfere Shh pathway. The cytotoxicity of the compounds was tested in parallel by measuring the cell viability using CellTiter-Fluor assay system (Promega, Madison, WI) in the same wells.
Tox21 Assay Protocol Summary:
3T3 Gli1-Luc cells were dispensed at 2,000 per well in 5uL of culture medium into white solid bottom 1536-well plates (Greiner Bio-One, Monroe, NC) using a Multidrop Combi (Thermo Scientific, Waltham, MA) dispenser. The assay plates were incubated at 37 C and 5% CO2 for 4hr, and then 23nL of compounds dissolved in DMSO and positive control were transferred using a Pintool station (Wako, San Diego, CA). The assay plates were incubated at 37C and 5% CO2 for 24hr. For viability read, after 23hr of compound treatment, 1uL of CellTiter-Fluor reagent (Promega Corporation, Madison, WI) was added to each well of the assay plates using Flying Reagent Dispenser (FRD, Aurora Discovery, San Diego, CA) and incubated the assay plates at 37C for 1hr. The fluorescence signal was quantified using a ViewLux plate reader (Perkin Elmer, Shelton, CT).
In the case of `O=C(O)c1cc(=O)c2c(OCC(O)COc3cccc4oc(C(=O)O)cc(=O)c34)cccc2o1`, the Potency is reported as “inactive”. With `CSCCC=O` the Potency was “inactive”. For `O=C(O)CC(C(=O)O)C(CC(=O)O)C(=O)O` (stereo not given), the Potency was “inactive”. In the case of `O=P(OC(CCl)CCl)(OC(CCl)CCl)OC(CCl)CCl`, the Potency is reported as 30.5 µM (active). For `COc1cc(Cc2cnc(N)nc2N)cc(OC)c1OC`, the Potency was “inactive”. For `CCCCOC(=O)COc1ccc(Cl)cc1Cl`, the Potency was “inactive”. With `CCCCCCCC(=O)OC` the Potency was “inactive”. In the case of `COc1ccc(Cl)cc1C(=O)NCCc1ccc(S(=O)(=O)NC(=O)NC2CCCCC2)cc1`, the Potency is reported as “inactive”. In the case of `CCCCCCCCCCCCOCCO`, the “viability change, negative = cytotoxic” value is reported as 4.47% [at 42.5 µM] (inactive). With `O=C(CC(C(=O)OC1CCCCC1)S(=O)(=O)O)OC1CCCCC1` (stereo not given) the Potency was “inactive”. For `C#C[C@]1(O)CC[C@H]2[C@@H]3CCC4=CC(=O)CC[C@@H]4[C@H]3CC[C@@]21C`, the Potency was “inactive”. In the case of `CCCCCCCCCCCCc1ccccc1`, the Potency is reported as “inactive”. In the case of `O=c1[nH]c(=O)n([C@H]2C[C@H](O)[C@@H](CO)O2)cc1Br`, the Potency is reported as “inactive”. For `O=C1CCC(N2C(=O)c3ccccc3C2=O)C(=O)N1` (stereo not given), the Potency was “inactive”. In the case of `CCCC(C)=O`, the Potency is reported as “inactive”. In the case of `C=C(C)C(=O)O[C@H]1C[C@@H]2CC[C@@]1(C)C2(C)C`, the Potency is reported as “inactive”. For `CC(C)c1ccc(S(=O)(=O)O)cc1`, the Potency was “inactive”. For `Nc1cc([N+](=O)[O-])ccc1O`, the Potency was 48.6 µM (active). In the case of `NNc1nncc2ccccc12`, the Potency is reported as 48.6 µM (active) and the viability change, negative = cytotoxic is reported as -0.875% [at 19 µM] (inactive). In the case of `O=C(Oc1ccccc1)c1ccccc1`, the “viability change, negative = cytotoxic” value is reported as 0.571% (inactive). With `O=C(O)CCCC[C@@H]1SC[C@@H]2NC(=O)N[C@@H]21` the Potency was “inactive”. For `OCCOCCN1CCN(C2=Nc3ccccc3Sc3ccccc32)CC1`, the Potency was “inactive”. For `CCCCN(CCCC)CCCC`, the Potency was “inactive”. With `CC[C@H](C)C(=O)O[C@H]1C[C@@H](C)C=C2C=C[C@H](C)[C@H](CC[C@@H]3C[C@@H](O)CC(=O)O3)[C@H]21` the Potency was “inactive”. In the case of `CCN(CC)c1ccc(C(=O)c2ccccc2C(=O)O)c(O)c1`, the Potency is reported as “inactive”. For `CCC(O)OCCCOC` (stereo not given), the Potency was 22.2 µM (active) and inactive. In the case of `CCCCCCCCCCCCCCCO`, the Potency is reported as 30.9 µM (active) and inactive. In the case of `CN(C)CCC(c1ccc(Cl)cc1)c1ccccn1` (stereo not given), the Potency is reported as 61.3 µM (active) and inactive. For `C#CCN(C)Cc1ccccc1`, the Potency was “inactive”. For `CCCCC(CC)COC(=O)C(C#N)=C(c1ccccc1)c1ccccc1` (stereo not given), the Potency was “inactive”. For `CC(c1cc2ccccc2s1)N(O)C(N)=O` (stereo not given), the Potency was “inactive”. With `Cc1ccc(N(C)C)cc1` the Potency was “inactive”. With `CCCSc1ccc2nc(NC(=O)OC)[nH]c2c1` the Potency was “inactive”. For `OCCOCCOCCO`, the Potency was “inactive”. For `O=C(O)c1cc(C(=O)O)cc(S(=O)(=O)O)c1`, the Potency was “inactive”. In the case of `O=C(OCCOCCOC(=O)c1ccccc1)c1ccccc1`, the Potency is reported as “inactive”. With `Cc1cnc(C(=O)NCCc2ccc(S(=O)(=O)NC(=O)NC3CCCCC3)cc2)cn1` the Potency was “inactive”. With `COc1ccc2cc([C@H](C)C(=O)O)ccc2c1` the Potency was “inactive”. In the case of `O=S1(=O)CC=CC1`, the Potency is reported as “inactive”.
